The campaign covered roughly 350,000 compounds. About 2,700 (0.77%) were called active. For the sample, actives were picked, then their nearest neighbours and some compounds at random. Values without a mark were called inactive.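 Rule for the calls: active = inhibition reaching at least a set limit at 20 µM in the primary screen (cut at about 59% in these data); inactive = the rest.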

For this assay, the system named is glucose-6-phosphate dehydrogenase-6-phosphogluconolactonase (Plasmodium falciparum 3D7). The assay is described as follows: PfG6PD enzyme inhibitors, primary screen, biochemical, fluorescence intensity, uHTS (AID 504690).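 Note: 0% = DMSO wells with substrate and 100% = DMSO wells lacking glucose-6-phosphate.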 The conditions noted are these: PfGluPho enzyme, NADPH resazurin-diaphorase fluorescence; at 20 µM; hits give high values.
On to `CCOc1ccccc1Nc1ccc(C(=O)O)cc1[N+](=O)[O-]`, for which the inhibition is -28.7%.
To `Cc1ccc2c(c1)N(CC(=O)NCC1CCCO1)C(=O)CO2` (stereo not given) belongs 0.68%; to `Cc1ccc(Cl)cc1NC(=O)CN1CCN(S(=O)(=O)N2CCOCC2)CC1`, -17%; to `COc1cc(C2CC(=O)N3CN(Cc4ccccc4)CSC3=C2C#N)ccc1OCc1ccccc1` (stereo not given), 61.5% (active).
The value for `COc1ccc(Cl)cc1NC(=O)CCS(=O)(=O)c1ccc(Br)cc1` was 43%; that for `Cc1ccccc1Nc1c([N+](=O)[O-])ccc2nonc12` was -0.06%.
The value for `COC(=O)CCc1sc(Nc2ccc(Br)cc2)nc1-c1ccc(OC)cc1` was 64.3% (active).
With `C[n+]1cccc(C(=O)O)c1`, the inhibition was -8.19%.
The value for `c1ccc(-c2cn3c(n2)CCc2ccc4cccnc4c2-3)cc1` was 107% (active); that for `COC(=O)c1c(C)[nH]c(C)c1-c1ccc([N+](=O)[O-])cc1` was -17.8%.
With `COc1ccc2c(c1)c(=Cc1ccc(N(C)C)cc1)c1cc(-c3ccccc3)[n+](C)n12`, the inhibition is 70% (active).
To `Cc1cc(C)c2[nH]c(=O)c(CN(Cc3ccccc3)C(=S)NCCCN(C)C)cc2c1` belongs -9.85%; to `CCOC(=O)C1CCN(Cc2c(C(=O)N3CCOCC3)nc3c(C)cccn23)CC1`, -12.6%; to `CC1CCCC(N2CCN(C(=O)c3ccc(F)cc3)CC2)C1` (stereo not given), 12.6%.
To `CC(=O)N(C)c1ccc(NC(=O)Nc2cccc3ccccc23)cc1` belongs -6.82%.
To `S=c1[nH]nc(-c2cc(-c3ccsc3)n[nH]2)n1-c1ccccc1` belongs 63% (active); to `COc1ccccc1-n1c(SCC(=O)Nc2ccc(Cl)cc2)nc(O)c(Cc2ccccc2)c1=O`, -30.4%; to `CCC(=C/c1sc2ccc3ccccc3c2[n+]1C)/C=C1\Sc2ccc3ccccc3c2N1C`, 113% (active).
In the case of `O=C(OCc1ccccc1)N1CCC2CC1c1ccc(-c3ccc4c(c3)OCO4)cc12` (stereo not given), the inhibition is 2.75%.
With `CCc1cc(C(=O)c2ccc(OC)cc2)c(NC(=O)CN2CCN(C)CC2)s1`, the inhibition was -3.28%.
The value for `C[C@@H]1CCCCO[C@H](CN(C)Cc2ccccc2)[C@@H](C)CN([C@H](C)CO)C(=O)c2cc(NS(=O)(=O)c3ccc(Cl)cc3)ccc2O1` was 36.3%; that for `Oc1ccc(N=Cc2c(O)ccc3ccccc23)cc1` was 62.9% (active); that for `COc1cc(C(=O)CCc2ccc3c(c2)OCO3)cc(OC)c1OC` was 31.9%.
The value for `O=C(OCc1cn([C@@H]2C[C@H](c3ccc(Cl)cc3)N(Cc3cccs3)C[C@H]2O)nn1)c1ccccc1` was 11.3%; that for `Cc1csc2ncc(C(=O)N(Cc3ccccc3)c3ccccn3)c(=O)n12` was -14.5%.
To `Cn1c(-c2ccco2)nc2cc3ccccc3cc21` belongs 60.5% (active).
As for `Cc1ccc(-n2nc(C)c(/C=N/NC(=O)c3cccs3)c2Cl)cc1`, the inhibition is 18.2%.
The value for `C=C1c2cccc(OC)c2O[C@H](C(=O)OCC)[C@@H]1CCCCCC` was 77.8% (active); that for `C=CCOc1ccccc1/C=N/NC(=O)Cc1ccccc1` was 4.68%.
The value for `CC(=O)Nc1ccc(-c2cn3cccnc3n2)cc1` was 2.85%; that for `O=C(O)/C=C\C(=O)Nc1ccc(OCc2ccccc2)cc1` was -24.5%.
The value for `COc1ccc(Cc2n[nH]c(=S)n2NC(=O)Nc2ccc(C)cc2)cc1` was 15.8%.
`COc1cccc(C(=O)Nc2nnc(S(=O)(=O)N(C)c3ccccc3)s2)c1`: the inhibition was 96.6% (active).
Take `CCc1ccccc1NC(=O)CN(C)C(=O)COc1ccc(C)nc1[N+](=O)[O-]`: the inhibition is -20.3%.
As to `CC(Oc1ccc(F)cc1)C(=O)N1CCN(c2ncccn2)CC1` (stereo not given), the inhibition is 8.63%.
To `Cc1ccc(-c2cc(C(=O)NCc3cn(C)nc3C)c3cc(Br)ccc3n2)cc1` belongs 3.11%; to `Cc1ccnc(SC2CC(=O)N(c3ccccc3)C2=O)n1` (stereo not given), -11.7%; to `O=C(Nc1nnc(S(=O)(=O)N2CCCCCC2)s1)c1cccc(Br)c1`, 88.1% (active).
To `C/C(=N/NC(=O)c1cc(Cl)ccc1O)C12CC3CC(CC(C3)C1)C2` belongs 50.1%; to `O=C(Nc1c(Cl)cccc1Cl)C1CCC1`, -12.1%.
As to `O=S(=O)(NCC1CCCO1)c1ccc2ccccc2c1` (stereo not given), the inhibition was -2.51%.
The value for `Cc1cc(N=Nc2ccc3ccccc3c2)ccc1O` was 0.29%; that for `COc1ccc(CN2CCCC(C(=O)N3CCCCC3)C2)cc1` (stereo not given) was 0.72%; that for `Cn1sc(=O)c2cc(S(=O)(=O)NC3CC3)ccc21` was 66.3% (active).
`O=C(NCc1ccccc1)C1CCCN(S(=O)(=O)c2cccs2)C1` (stereo not given): the inhibition is 3.61%.
To `CN(C)C(=O)c1ccc(NC(=O)COC(=O)c2cc3c(s2)CCCCC3)cc1` belongs -5.04%; to `Cc1ccc(CSc2ccc(S(=O)(=O)N3CCCCC3)cn2)cc1`, 10.9%; to `COC(=O)CCCC1=CC2=CC(=O)C(C)(OC(=O)c3cccs3)C(=O)C2=CN1CC(C)C` (stereo not given), 61.6% (active).
As to `O=C(COC(=O)Cc1ccc(F)cc1)Nc1cc(S(=O)(=O)N2CCOCC2)ccc1N1CCCC1`, the inhibition was -0.28%.
The value for `CCc1ccc2[nH]c(=O)c(Cc3ccccc3)c(O)c2c1` was -9.56%.
The value for `O=C(O)C(=Cc1ccc([N+](=O)[O-])cc1)CCc1ccccc1` was -27.5%; that for `O=c1[nH]c(/C=C\c2cccc(C(F)(F)F)c2)nc(O)c1[N+](=O)[O-]` was 1.8%.
To `CN1CCc2nc(SC(C(=O)O)c3ccccc3)c(C#N)c(-c3cccs3)c2C1` (stereo not given) belongs 33.9%; to `O=C1/C(=C\Nc2ccccc2)CCN1c1ncccn1`, 10.9%.
Consider `CCOc1ccc(S(=O)(=O)N2CCN(C(=S)NCC3CCCO3)CC2)cc1` (stereo not given), for which the inhibition is 8.65%.
The value for `O=C(c1[nH]ncc1-c1ccc(Cl)cc1)C1CO1` (stereo not given) was 2.19%; that for `Cc1cc(C(F)(F)F)nc(SCC(=O)Nc2nccs2)n1` was 14.7%.
As to `COc1ccc(NC(=O)COC(=O)C2COc3ccccc3O2)cc1` (stereo not given), the inhibition is -2.2%.
To `O=C(NC(=O)c1cc(OCC(F)(F)F)ccc1OCC(F)(F)F)Nc1ccccc1` belongs 15.2%.
The value for `CCN1CCN(c2ccc([N+](=O)[O-])cc2C(=O)c2ccc(Cl)cc2)CC1` was 11.2%.

(Values after PubChem BioAssay AID504690 (Sanford-Burnham Center for Chemical Genomics, 2011).)
